Laboratory results reported in PubChem BioAssay AID1159580 (chemical genetic matrix, 2015).
Out of some 5,500 compounds screened, about 2,000 (36%) were called active. Not shown: some 18% with an inconclusive outcome. Some of the results follow. Unmarked numbers belong to inactive results. Cut-off read from the data, not from the text of the source: active = normalized growth mostly below about 0.91 (no sharp cut-off); inconclusive = no clear call, values can overlap the other calls; inactive = mostly above about 0.92.

Test: chemical genetic growth profiling, strain panel (AID 1159580);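 note: tested at 20 µM; growth read once vehicle control cultures reached saturation at 30 °C; 1 = growth at the plate median or of vehicle wells; lower values mean less growth of the strain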
Details: S. cerevisiae deletion strains, growth OD
[1] = locus YAL040C, strain CLN3, active compounds read low
[2] = locus YCL061C, strain MRC1 (second series), active compounds read low
[3] = locus YDR363W, strain ESC2, active compounds read low
[4] = locus YER002W, strain NOP16, active compounds read low
[5] = locus YJR075W, strain HOC1, active compounds read low
[6] = locus YNL175C, strain NOP13, active compounds read low
[7] = locus YNL197C, strain WHI3, active compounds read low
[8] = locus YNL224C, strain SQS1, active compounds read low
[9] = locus YOR083W, strain WHI5 (second series), active compounds read low

CC1(C)O[C@@H]2CC3C4CCC5=CC(=O)C=C[C@]5(C)C4[C@@H](O)C[C@]3(C)[C@]2(C(=O)CO)O1 (some centres undefined)
normalized growth (locus YAL021C, strain ccr4, active compounds read low): 1.01 | normalized growth (locus YAL026C, strain drs2, active compounds read low): 1.01 | normalized growth (locus YAL030W, strain snc1, active compounds read low): 1.01 | normalized growth (locus YBL061C, strain skt5, active compounds read low): 1 | normalized growth (locus YBR009C, strain hhf1, active compounds read low): 1.01 | normalized growth (locus YBR023C, strain chs3, active compounds read low): 1 | normalized growth (locus YBR171W, strain sec66, active compounds read low): 0.994 | normalized growth (locus YBR231C, strain swc5, active compounds read low): 1.01 | normalized growth (locus YBR279W, strain paf1, active compounds read low): 1.01 | normalized growth (locus YCL011C, strain gbp2, active compounds read low): 1 | normalized growth (locus YCL016C, strain dcc1, active compounds read low): 1.01 | normalized growth (locus YCL061C, strain MRC1, active compounds read low): 0.999 | normalized growth (locus YCL069W, strain vba3, active compounds read low): 0.995 | normalized growth (locus YCR088W, strain abp1, active compounds read low): 0.993 | normalized growth (locus YDL005C, strain med2, active compounds read low): 0.999 | normalized growth (locus YDL040C, strain nat1, active compounds read low): 1 | normalized growth (locus YDR001C, strain nth1, active compounds read low): 0.999 | normalized growth (locus YDR069C, strain doa4, active compounds read low): 1 | normalized growth (locus YDR137W, strain rgp1, active compounds read low): 0.998 | normalized growth (locus YDR159W, strain sac3, active compounds read low): 1.02 | normalized growth (locus YDR195W, strain ref2): 1 | normalized growth (locus YDR297W, strain sur2, active compounds read low): 1 | normalized growth (locus YDR334W, strain swr1, active compounds read low): 1.01 | normalized growth (locus YDR335W, strain msn5, active compounds read low): 1.01 | normalized growth (locus YDR392W, strain spt3, active compounds read low): 0.983 | normalized growth (locus YEL003W, strain gim4, active compounds read low): 1.01 | normalized growth (locus YEL037C, strain rad23, active compounds read low): 0.994 | normalized growth (locus YEL061C, strain CIN8 (second series), active compounds read low): 1 | normalized growth (locus YER015W, strain faa2, active compounds read low): 1.01 | normalized growth (locus YER016W, strain bim1, active compounds read low): 0.995 | normalized growth (locus YER111C, strain swi4, active compounds read low): 1 | normalized growth (locus YER155C, strain BEM2 (second series), active compounds read low): 0.984 | normalized growth (locus YFR010W, strain ubp6, active compounds read low): 0.996 | normalized growth (locus YGL167C, strain pmr1, active compounds read low): 1.01 | normalized growth (locus YGL173C, strain kem1, active compounds read low): 1.01 | normalized growth (locus YGL227W, strain vid30, active compounds read low): 0.998 | normalized growth (locus YGL240W, strain doc1, active compounds read low): 1.01 | normalized growth (locus YGL253W, strain hxk2, active compounds read low): 1 | normalized growth (locus YHR013C, strain ard1, active compounds read low): 1.02 | normalized growth (locus YHR027C, strain rpn1, active compounds read low): 1.01 | normalized growth (locus YHR030C, strain SLT2, active compounds read low): 0.988 | normalized growth (locus YHR079C, strain IRE1, active compounds read low): 0.974 | normalized growth (locus YHR142W, strain chs7, active compounds read low): 1.01 | normalized growth (locus YJL092W, strain hpr5, active compounds read low): 0.997 | normalized growth (locus YJL095W, strain BCK1 (second series), active compounds read low): 1.01 | normalized growth (locus YJL095W, strain BCK1, active compounds read low): 0.985 | normalized growth (locus YJL115W, strain asf1, active compounds read low): 1 | normalized growth (locus YJL129C, strain trk1, active compounds read low): 1.03 | normalized growth (locus YJL154C, strain vps35, active compounds read low): 0.996 | normalized growth (locus YJL164C, strain tpk1, active compounds read low): 1.01 | normalized growth (locus YJL166W, strain qcr8, active compounds read low): 1.01 | normalized growth (locus YJL187C, strain SWE1, active compounds read low): 1 | normalized growth (locus YJR066W, strain TOR1, active compounds read low): 0.95 | normalized growth (locus YKL160W, strain elf1, active compounds read low): 1.02 | normalized growth (locus YKR026C, strain gcn3, active compounds read low): 0.982 | normalized growth (locus YKR091W, strain srl3, active compounds read low): 1.01 | normalized growth (locus YLL001W, strain dnm1, active compounds read low): 1 | normalized growth (locus YLL026W, active compounds read low): 1 | normalized growth (locus YLL041C, strain sdh2, active compounds read low): 1 | normalized growth (locus YLR027C, strain aat2, active compounds read low): 1.01 | normalized growth (locus YLR113W, strain HOG1, active compounds read low): 0.963 | normalized growth (locus YLR221C, strain rsa3, active compounds read low): 1.01 | normalized growth (locus YLR258W, strain gsy2, active compounds read low): 1 | normalized growth (locus YLR262C, strain YPT6 (second series), active compounds read low): 1.01 | normalized growth (locus YLR320W, strain mms22, active compounds read low): 1.01 | normalized growth (locus YLR342W, strain FKS1, active compounds read low): 1.02 | normalized growth (locus YLR357W, strain rsc2, active compounds read low): 0.976 | normalized growth (locus YLR370C, strain arc18, active compounds read low): 1.01 | normalized growth (locus YLR384C, strain iki3, active compounds read low): 1.01 | normalized growth (locus YML120C, strain ndi1, active compounds read low): 1.01 | normalized growth (locus YMR058W, strain fet3, active compounds read low): 1.02 | normalized growth (locus YMR125W, strain sto1, active compounds read low): 0.992 | normalized growth (locus YMR129W, active compounds read low): 1.01 | normalized growth (locus YMR205C, strain PFK2, active compounds read low): 0.978 | normalized growth (locus YMR231W, strain pep5, active compounds read low): 1 | normalized growth (locus YNL071W, strain lat1, active compounds read low): 0.998 | normalized growth (locus YNL183C, strain NPR1, active compounds read low): 0.918 | normalized growth (locus YNL209W, strain ssb2, active compounds read low): 1.02 | normalized growth (locus YNL248C, strain rpa49, active compounds read low): 1.01 | normalized growth (locus YNL322C, strain KRE1 (second series), active compounds read low): 0.998 | normalized growth (locus YNR049C, strain mso1, active compounds read low): 1.01 | normalized growth (locus YOR001W, strain rrp6, active compounds read low): 1.01 | normalized growth (locus YOR070C, strain gyp1, active compounds read low): 1 | normalized growth (locus YOR080W, strain dia2, active compounds read low): 1 | normalized growth (locus YOR083W, strain WHI5, active compounds read low): 1.02 | normalized growth (locus YOR106W, strain vam3, active compounds read low): 1 | normalized growth (locus YOR231W, strain MKK1, active compounds read low): 0.983 | normalized growth (locus YOR265W, strain rbl2, active compounds read low): 1.01 | normalized growth (locus YOR270C, strain vph1, active compounds read low): 1.03 | normalized growth (locus YOR290C, strain snf2, active compounds read low): 1.01 | normalized growth (locus YPL051W, strain arl3, active compounds read low): 1 | normalized growth (locus YPL078C, strain atp4, active compounds read low): 0.995 | normalized growth (locus YPL106C, strain sse1, active compounds read low): 0.998 | normalized growth (locus YPL240C, strain hsp82, active compounds read low): 1 | normalized growth (locus YPL256C, strain CLN2, active compounds read low): 0.996

C=CCN1CC[C@]23c4c5ccc(O)c4O[C@@H]2/C(=N\N=C2\CC[C@@]4(O)C6Cc7ccc(O)c8c7[C@@]4(CCN6CC=C)[C@@H]2O8)CC[C@@]3(O)C1C5
normalized growth [1]: 1.01 | normalized growth [2]: 1 | normalized growth (locus YDR150W, strain NUM1, active compounds read low): 1 | normalized growth [3]: 1.01 | normalized growth [4]: 1 | normalized growth [5]: 1 | normalized growth (locus YMR307W, strain GAS1, active compounds read low): 1.01 | normalized growth [6]: 0.988 | normalized growth [7]: 1.02 | normalized growth [8]: 1.01 | normalized growth [9]: 1.02 | normalized growth (locus YPL055C, strain LGE1, active compounds read low): 0.982

C=CCN1CCc2cccc3c2[C@H]1Cc1ccc(O)c(O)c1-3
normalized growth [1]: 0.942 | normalized growth [2]: 0.481 (active) | normalized growth [3]: 0.516 (active) | normalized growth [4]: 0.976 | normalized growth (locus YGR078C, strain PAC10, active compounds read low): 0.979 | normalized growth [5]: 0.199 (active) | normalized growth (locus YNL128W, strain TEP1, active compounds read low): 0.888 (active) | normalized growth [6]: 0.966 | normalized growth [7]: 0.961 | normalized growth [8]: 0.985 | normalized growth (locus YNL322C, strain KRE1, active compounds read low): 0.152 (active) | normalized growth [9]: 0.712 (active)
